# PubChem BioAssay
# The source made the active and inactive calls. Cut-off read from the data, not from the text of the source, unless noted: active = inhibition above about 80%; inactive = the rest.
# Legend:
# [1] = growth inhibition, single agent or in combination, cell-based, chromothripsis tumors, cisplatin or BGB combos (AID 1671449); details: LFS_MB_P medulloblastoma cells;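 note: cells exposed for 96 hours; 0% = vehicle DMSO and 100% = killing by high DMSO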
# [2] = growth inhibition, single agent and combos, cell-based, chromothripsis tumors, cisplatin or BGB combos (AID 1671450); details: HDN33 neuroblastoma cells, stronger effect = higher value;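 note: cells exposed to compound for four days; 0% = vehicle DMSO and 100% = cell killing by high DMSO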
# [3] = growth inhibition, single agents and combos, ICB984, cell-based, cisplatin or BGB combos, synergistic combos for chromothripsis tumors (AID 1671451; call rule not given here;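 note: cells exposed for 96 hours before readout; 0% = vehicle DMSO and 100% = killing by high DMSO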); details: ICB984 medulloblastoma cells, drug combinations, stronger effect = higher value
# [4] = growth inhibition, single agents and combos, LFS_MB_1R, cell-based, cisplatin or BGB combos, synergistic combos for chromothripsis tumors (AID 1671452); details: LFS_MB_1R medulloblastoma cells, stronger effect = higher value;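 note: cells exposed for 96 hours before readout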
# [5] = growth inhibition, single agents and combos, HTB85, cell-based, BGB or cisplatin IC20 combos, synergistic combos for chromothripsis tumors (AID 1671453); details: HTB85 osteosarcoma cells, drug combinations, stronger effect = higher value;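 note: cells exposed for 96 hours before readout; 0% = vehicle DMSO and 100% = high DMSO killing control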
# [6] = growth inhibition, single agents and combos, CRL2098, cell-based, BGB or cisplatin IC20 combos, synergistic combos for chromothripsis tumors (AID 1671454); details: CRL2098 osteosarcoma cells, drug combinations, stronger effect = higher value;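 note: cells exposed for 96 h before readout; 0% = vehicle DMSO and 100% = killing by high DMSO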
# [7] = growth inhibition, single agents and combos, HD-MB03, cell-based, BGB or cisplatin IC20 combos, synergistic combos for chromothripsis tumors (AID 1671455; in the data active = inhibition above about 83%;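 note: 0% = vehicle DMSO and 100% = high DMSO as cytotoxic control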); details: HD-MB03 medulloblastoma cells, stronger effect = higher value
# [8] = growth inhibition, single agents and combos, UWB1.289, cell-based, BGB or cisplatin combos, synergistic combos for chromothripsis tumors (AID 1671456); details: UWB1.289 ovarian carcinoma cells, stronger effect = higher value;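 note: cells exposed to compound for four days; 0% = vehicle DMSO and 100% = killing by high DMSO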
# [9] = growth inhibition, single agents and combos, LFS_MB_2R, cell-based, cisplatin combos, synergistic combos for chromothripsis tumors (AID 1671457); details: LFS_MB_2R medulloblastoma cells, stronger effect = higher value;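 note: cells exposed to compound for four days before readout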
# [10] = growth inhibition, MDA-MB-436, cell-based, BGB or cisplatin combos, synergistic combos for chromothripsis tumors (AID 1671458; call rule not given here;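 note: cells exposed for 96 hours; 0% = vehicle DMSO and 100% = killing by high DMSO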); details: MDA-MB-436 breast carcinoma growth inhibition, drug combinations, stronger effect = higher value
# [11] = UWB1.289_BRCA1 ovarian cancer growth, cell-based, BGB or cisplatin combinations (AID 1671459); details: UWB1.289 BRCA1 ovarian carcinoma, drug combinations, stronger effect = higher value
# [12] = drug combination toxicity in non-malignant astrocytes – cell-based, BGB or cisplatin IC20 combos, cytotoxicity control for chromothriptic childhood tumor combination screen (AID 1671460); details: Human astrocytes, viability inhibition, drug combinations, at 0.5 µM, stronger effect = higher value;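 note: cells exposed to compounds for 96 hours before viability readout; 0% = vehicle and 100% = killing control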
# [13] = BT084 cell growth, single and combined drugs, ICGC_MB145, cisplatin and BGB IC40 combos (AID 1671461); details: BT084 medulloblastoma cells, drug combinations, stronger effect = higher value;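 note: cells exposed to drugs for 96 hours; 0% = vehicle DMSO and 100% = high DMSO full killing control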
# [14] = RCMB18 cell growth, single agent and combined, cisplatin and BGB IC40 combos (AID 1671462); details: RCMB18 medulloblastoma cells, stronger effect = higher value;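 note: cells exposed to compound for four days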
# [15] = CRL1545 cell growth, single agent and combined, cisplatin and BGB IC20 combos (AID 1671464); details: CRL1545 osteosarcoma cells, stronger effect = higher value;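 note: cells exposed to compound for 96 hours before readout; 0% = vehicle DMSO and 100% = high DMSO killing control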
# [16] = measured here: combination with BGB IC40, at 0.05 µM
# [17] = measured here: with BGB IC20 combination, at 0.5 µM
# [18] = measured here: with cisplatin IC20 combination, at 0.5 µM
# [19] = measured here: combination with cisplatin, at 0.5 µM
# [20] = measured here: combination with cisplatin, at 5 µM
compound,measurement,setting,value
Cc1c(Br)cc(NCC(=O)N/N=C/c2cc([N+](=O)[O-])ccc2O)cc1Br,inhibition,"[1]; at 0.5 µM, stronger effect = higher value",4.38% (inactive)
same,inhibition,"[1]; measured here: combination with BGB IC20, at 0.005 µM",-17.6%
same,inhibition,"[1]; measured here: combination with BGB IC40, at 0.005 µM",-32.2%
same,inhibition,[1]; [16],-25.9%
same,inhibition,"[1]; measured here: combination with cisplatin, at 0.5 µM, stronger effect = higher value",-13.3%
same,inhibition,"[1]; measured here: combination with cisplatin, at 5 µM, stronger effect = higher value",49.2%
same,inhibition,"[2]; BGB combo, at 5 µM",40.5%
same,inhibition,[2]; at 0.5 µM,-0.34% (inactive)
same,inhibition,"[2]; cisplatin combo, at 5 µM",36.1%
same,inhibition,[2]; [17],-9.6%
same,inhibition,[2]; [18],14.3%
same,inhibition,"[2]; single agent, at 5 µM",47.8%
same,inhibition,"[3]; BGB IC20 combo, at 0.005 µM",-14%
same,inhibition,"[3]; BGB IC40 combo, at 0.005 µM",-19.6%
same,inhibition,"[3]; BGB IC40 combo, at 0.05 µM",-0.825%
same,inhibition,[3]; at 0.5 µM,-30.2% (inactive)
same,inhibition,"[3]; cisplatin combo, at 0.05 µM",-3.64%
same,inhibition,"[3]; cisplatin combo, at 0.5 µM",-27.9%
same,inhibition,"[3]; cisplatin combo, at 5 µM",-29.5%
same,inhibition,"[3]; measured here: 5 uM single agent, at 5 µM",-33%
same,inhibition,[4]; at 0.5 µM,-22.2% (inactive)
same,inhibition,[4]; [16],-11.7%
same,inhibition,[4]; [19],-16.8%
same,inhibition,[4]; [20],13.4%
same,inhibition,[5]; at 0.5 µM,-6.09% (inactive)
same,inhibition,"[5]; measured here: with BGB IC20, at 0.5 µM",-1.02%
same,inhibition,"[5]; measured here: with BGB IC20, at 5 µM",19.1%
same,inhibition,"[5]; measured here: with cisplatin IC20, at 0.5 µM",-24.4%
same,inhibition,"[5]; measured here: with cisplatin IC20, at 5 µM",5.29%
same,inhibition,"[5]; single agent, at 5 µM",37.4%
same,inhibition,[6]; at 0.5 µM,-42.4% (inactive)
same,inhibition,"[6]; measured here: combination with BGB at IC20, at 0.5 µM",-43.9%
same,inhibition,"[6]; measured here: combination with cisplatin at IC20, at 0.5 µM",-25%
same,inhibition,[7]; at 0.5 µM,-7.25% (inactive)
same,inhibition,"[7]; measured here: combo with BGB at IC20, at 0.5 µM",1.43%
same,inhibition,"[7]; measured here: combo with cisplatin at IC20, at 0.5 µM",-13.4%
same,inhibition,[8]; at 0.5 µM,5% (inactive)
same,inhibition,"[8]; measured here: inhibition with BGB combination, at 0.05 µM",-18.4%
same,inhibition,"[8]; measured here: inhibition with cisplatin combination, at 0.05 µM",-10.8%
same,inhibition,[9]; at 0.5 µM,-13% (inactive)
same,inhibition,[9]; [19],-18.6%
same,inhibition,[9]; [20],-37.8%
same,inhibition,[10]; at 0.5 µM,-18.5% (inactive)
same,inhibition,"[10]; measured here: BGB combination, at 0.5 µM",-10.2%
same,inhibition,"[10]; measured here: BGB combination, at 5 µM",25.8%
same,inhibition,"[10]; measured here: cisplatin combination, at 0.5 µM",-39%
same,inhibition,"[10]; measured here: cisplatin combination, at 5 µM",38.4%
same,inhibition,"[11]; BGB combination, concentration series, at 5 µM",59.1%
same,inhibition,[11]; at 0.5 µM,2.01% (inactive)
same,inhibition,"[11]; cisplatin combination, concentration series, at 5 µM",60.8%
same,inhibition,[12],9.92% (inactive)
same,inhibition,[12]; measured here: combo with BGB IC20,11.5%
same,inhibition,[12]; measured here: combo with cisplatin IC20,17.7%
same,inhibition,[13]; at 0.5 µM,-9.67% (inactive)
same,inhibition,"[13]; cisplatin combination, at 0.5 µM",-1.86%
same,inhibition,"[13]; cisplatin combination, at 5 µM",27.3%
same,inhibition,"[13]; measured here: BGB IC40 combination 0.05 uM, at 0.05 µM",-3.3%
same,inhibition,"[13]; single agent, at 5 µM",6.62%
same,inhibition,[14]; at 0.5 µM,-19% (inactive)
same,inhibition,"[14]; cisplatin combo, at 5 µM",25.8%
same,inhibition,"[14]; measured here: BGB IC40 combination, at 0.05 µM",-28.4%
same,inhibition,[14]; [19],22%
same,inhibition,"[14]; single agent, at 5 µM",8.19%
same,inhibition,[15]; at 0.5 µM,-4.87% (inactive)
same,inhibition,[15]; [17],-10.5%
same,inhibition,[15]; [18],-4.39%
same,inhibition,"[15]; single agent, at 0.05 µM",-22.9%
same,inhibition,"[15]; single agent, at 5 µM",44.6%
